This is a sample that favours compounds with a hit; in the whole collection about 6.8% have one here.
C diff HTS: C. difficile growth inhibition. Clostridium difficile clinical isolate growth, OD600, 24 h; active compounds read low. AID 1259249. growth activity, negative = inhibition, % at 16 µg/mL (by protocol). actives 0.25% (n = 86,000);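 active means mean growth activity at or below -80% and every replicate also at or below -80%; inconclusive means mean at or below -80% but some replicate above -80%; inactive means mean growth activity above -80%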
T cruzi growth-1: T. cruzi proliferation inhibition; T. cruzi beta-gal in NIH3T3, GalScreen luminescence, 90 h; inhibition, % at 8.34 µM; actives 5.9% (n = 77,000); AID 624255;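 active means mean inhibition above about 93%, with at least 55% of replicates each passing it, limit read from the data, passing the limit was not always enough; inconclusive means only one of those two conditions holds; inactive means neither condition holds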
Pf Dd2 inh: inhibitors of Plasmodium falciparum Dd2 growth. activity change, % at 10 µM. P. falciparum Dd2 growth, SYBR Green, 72 h; active compounds read low. actives 2.3% (n = 94,000); in the data active means activity change below about -80%; inconclusive means no clear call, values can overlap the other calls
T cruzi growth-2: blocks T. cruzi growth in NIH3T3 host cells. shares compounds with T cruzi growth-1. T. cruzi beta-gal in NIH3T3, GalScreen luminescence, 90 h. inhibition, % at 8.35 µM. actives 72% (n = 5,600). AID 651739;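 active means mean replicate inhibition above about 95% and at least 55% of replicates individually reaching it, limit read from the data; inconclusive means only one of the two criteria is met; inactive means neither criterion is met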
T cruzi growth-3: blocks T. cruzi growth in NIH3T3 host cells. shares compounds with T cruzi growth-1. T. cruzi beta-gal in NIH3T3, GalScreen luminescence, 90 h. inhibition, % at 2.09 µM. actives 21% (n = 5,600);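 active means mean inhibition above about 95%, with at least 55% of replicates also reaching it, limit read from the data; inconclusive means meets just one of the two conditions; inactive means meets neither condition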
NIH3T3 tox: cytotoxicity in mouse NIH/3T3 fibroblasts; AID 651742; NIH/3T3 viability, CellTiter-Glo ATP luminescence, 90 h; shares compounds with T cruzi growth-1; actives 14% (n = 5,600); cytotoxicity (signal decrease), % at 8.35 µM;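 active means mean signal decrease across replicates above about 35% based on untreated-well scatter, with enough replicates individually passing, limit read from the data; inconclusive means no rule stated though some were filed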
3T3 cytotox 2: cytotoxicity in mouse NIH/3T3 fibroblasts | NIH/3T3 viability, CellTiter-Glo ATP luminescence, 90 h | actives 56% (n = 5,600) | shares compounds with T cruzi growth-1 | AID 651744 | inhibition, % at 24.9 µM;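 active means mean loss of cell viability signal at or above a set limit, and enough replicates individually reaching it; inconclusive means meets only the mean limit or only the replicate share; inactive means meets neither condition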
Hits are given with their value; i = inactive; ? = inconclusive; nt = no result given.

SMILES	C diff HTS	T cruzi growth-1	Pf Dd2 inh	T cruzi growth-2	T cruzi growth-3	NIH3T3 tox	3T3 cytotox 2
C[C@H]1CN([C@@H](C)CO)S(=O)(=O)c2ccc(C3=CCCCC3)cc2O[C@H]1CN(C)C(=O)C1CCCCC1	i	122.7	i	104.5	i	i	107.3
COC(=O)C[C@H]1CC[C@H]2[C@@H](COc3ccc(NC(=O)c4cc(C)on4)cc3C(=O)N2C)O1	i	i	i	nt	nt	nt	nt
Cc1ccc(S(=O)(=O)N(C)C[C@@H]2Oc3cc(C#Cc4ccncc4)ccc3S(=O)(=O)N([C@H](C)CO)C[C@H]2C)cc1	i	i	i	nt	nt	nt	nt
CN(C)CC#Cc1ccc([C@H]2[C@@H](CO)N3CCCCN(C(=O)C4CC4)C[C@H]23)cc1	i	102	i	i	i	i	36
COc1cc(CN2C[C@@H]3N[C@H](C2)C3c2ccc(-c3cncnc3)cc2)cc(OC)c1 (stereo partly specified)	i	nt	i	nt	nt	nt	nt
Cc1noc(C)c1NC(=O)N(C)C[C@@H]1Oc2c(NC(=O)Nc3ccc4c(c3)OCO4)cccc2C(=O)N([C@@H](C)CO)C[C@H]1C	i	i	i	nt	nt	nt	nt
C[C@@H]1CN([C@H](C)CO)C(=O)Cc2cc(NS(C)(=O)=O)ccc2O[C@H]1CN(C)Cc1ccc(C(F)(F)F)cc1	i	i	i	nt	nt	nt	nt
CN1CCCCN2[C@@H](CO)[C@@H](c3ccc(/C=C/c4ccccc4)cc3)[C@@H]2C1	i	i	i	nt	nt	nt	nt
C[C@@H]1CN([C@@H](C)CO)C(=O)c2cc(NC(=O)Cc3ccccc3)ccc2O[C@@H](C)CCCCO[C@@H]1CN(C)S(=O)(=O)c1ccc(Cl)cc1	i	111	-85	101	i	i	i
C[C@@H]1CN([C@H](C)CO)C(=O)c2cc(-c3cccc(F)c3)cnc2O[C@H]1CN(C)Cc1ccccc1	i	i	i	nt	nt	nt	nt
CCCNC(=O)[C@@H]1[C@@H](CO)[C@@H]2Cn3c(ccc(C4=CCCC4)c3=O)[C@@H]2N1C(=O)c1cnccn1	i	97.4	i	i	i	i	i
CCNC(=O)[C@@H]1[C@@H](CO)[C@@H]2Cn3c(ccc(-c4ccccc4F)c3=O)[C@@H]2N1C(C)=O	i	i	i	nt	nt	nt	nt
N#C[C@@H]1[C@H](c2ccc(C3=CCCCC3)cc2)[C@@H](CO)N1S(=O)(=O)c1ccccc1	i	i	i	nt	nt	nt	nt
C[C@@H]1CN([C@H](C)CO)C(=O)c2cccc(NC(=O)Nc3ccc(C(F)(F)F)cc3)c2O[C@@H]1CN(C)S(=O)(=O)c1ccc(Cl)cc1	nt	108	i	103	107	i	105
CC(=O)N(C)C[C@@H]1Oc2cc(-c3cccnc3)ccc2S(=O)(=O)N([C@H](C)CO)C[C@@H]1C	nt	i	i	nt	nt	nt	nt
C[C@H]1CN([C@@H](C)CO)C(=O)Cc2cc(NC(=O)Cc3cn(C)c4ccccc34)ccc2O[C@H]1CN(C)C(=O)Nc1cccc2ccccc12	i	i	i	nt	nt	nt	nt
CO[C@@H]1CN(C)C(=O)c2cc(NC(=O)NC3CCCCC3)ccc2OC[C@H](C)N(CCc2ccccc2)C[C@@H]1C	nt	i	i	nt	nt	nt	nt
COc1cccc(S(=O)(=O)N(C)C[C@@H]2Oc3cc(C4=CCCC4)ccc3S(=O)(=O)N([C@H](C)CO)C[C@@H]2C)c1	i	107	i	104	i	i	27
C[C@@H]1CN([C@H](C)CO)S(=O)(=O)c2ccc(-c3ccccc3)cc2O[C@H]1CN(C)Cc1cccnc1	i	92	i	i	i	59	101
C[C@H](CO)N1C[C@H](C)[C@@H](CN(C)Cc2ccc(C(=O)Nc3ccccc3N)cc2)Oc2ccc(NC(=O)C3CC3)cc2CC1=O	i	i	i	nt	nt	nt	nt
COc1ccccc1S(=O)(=O)N(C)C[C@@H]1OCc2ccccc2-c2c(n(C)c3ccccc23)C(=O)N([C@@H](C)CO)C[C@H]1C	i	i	i	nt	nt	nt	nt
CO[C@H]1CN(C)C(=O)c2ccc(NC(=O)C3CC3)cc2OC[C@H](C)N(C(=O)c2cccnc2)C[C@H]1C	nt	i	i	nt	nt	nt	nt
O=C(Nc1ccc(-c2ccccc2)cc1)[C@H]1[C@H](CO)[C@H]2Cn3c(cccc3=O)[C@H]2N1CC1CCCC1	i	nt	i	nt	nt	nt	nt

From PubChem
